High-throughput results: PubChem, several laboratories
The list is not random: actives were taken first. Their share in the collection is about 2%.
PKA-R1A act: activators of PKA-R1A holoenzyme, primary screen, biochemical, fluorescence polarization, Cy5-IP20, bovine R1A, mouse PKAc; cAMP-dependent protein kinase type I-alpha regulatory subunit (Bos taurus) + …; PKA-R1A dissociation; scaled: DMSO 0%, 113 µM cGMP 100%; activation, % at 11.4 µM; hit rate 0.083% among 340,000;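 active means percent activation above the mean of all tested compounds plus 3 SD, cut at about 19% in these data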;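 further: higher means more PKAc released from R1A so a rise in polarization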
MsrA act: bovine MsrA enzyme activators, primary screen, biochemical, absorbance, HTS; hit rate 0.3% among 360,000; AID 602163, 2012; activation, % at 10.6 µM; purified bovine MsrA, absorbance read-out; Methionine sulfoxide reductase A (Bos taurus); in the data active means activation above about 7.5%;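 further: 0% = vehicle and 100% = reference activator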
PKA-R2B act: activators of PKA-R2B holoenzyme, primary screen, biochemical, fluorescence polarization, Cy5-IP20, human | cAMP-dependent protein kinase catalytic subunit beta (Homo sapiens) + cAMP-dependent … | PKA-R2B holoenzyme dissociation; R2B truncated from residue 108, S112A mutant; 0% DMSO only, 100% 113 µM cGMP | activation, % at 11.4 µM | hit rate 0.079% among 340,000;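 active means activation above a cutoff set at the mean over all compounds plus 3 SD, cut at about 18% in these data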;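 further: higher means more holoenzyme dissociation and a rise in polarization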
Target sequence (P31323 whole entry, looked up, other chains not shown, the tested form may be a part): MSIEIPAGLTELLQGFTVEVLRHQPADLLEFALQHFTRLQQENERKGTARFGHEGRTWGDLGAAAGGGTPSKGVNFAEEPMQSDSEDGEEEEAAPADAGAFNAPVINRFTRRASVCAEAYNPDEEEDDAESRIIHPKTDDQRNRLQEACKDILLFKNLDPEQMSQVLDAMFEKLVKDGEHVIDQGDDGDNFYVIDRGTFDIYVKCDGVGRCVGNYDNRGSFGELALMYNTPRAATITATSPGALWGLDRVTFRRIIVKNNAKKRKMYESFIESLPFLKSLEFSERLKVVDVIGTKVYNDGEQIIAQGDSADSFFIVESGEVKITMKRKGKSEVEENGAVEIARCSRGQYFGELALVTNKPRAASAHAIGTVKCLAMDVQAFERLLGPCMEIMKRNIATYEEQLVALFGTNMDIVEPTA
MsrA inhibitor: bovine MsrA enzyme inhibitors, primary screen, biochemical, absorbance, HTS. purified bovine MsrA, absorbance read-out. inhibition, % at 15.5 µM. hit rate 0.75% among 360,000; in the data active means inhibition above about 4.5%;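 further: 0% = vehicle wells with enzyme and 100% = reference inhibitor wells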
Mot1-301 SUMO: yeast Mot1-301 growth rescue at high temperature, primary screen, SUMOylation pathway inhibitor project, S. cerevisiae, ATP luminescence, 38.5C | S. cerevisiae Mot1-301 growth rescue; percent above DMSO median, 100 means doubled | growth rescue, % at 18.8 µM | hit rate 1% among 320,000 | AID 2716, 2010;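 active means every valid replicate shows activation above 250% relative to neutral control wells; inactive means the rest, any valid replicate at or below 250%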;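 further: OY570 slx delta 5 strain wells were the positive control but not used for scaling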
Yeast Mot1 SUMO: growth restoration of Mot1-301 yeast on galactose, dose response, SUMO pathway inhibitor project, whole organism, S. cerevisiae, ATP luminescence, cherry-picked samples; S. cerevisiae Mot1-301 galactose growth, 24 h; -100 = growth of slx-deleted rescue strain; 2,300 tested, under 10 active; shares compounds with Mot1-301 SUMO; growth activity, percent, % at 42 µM;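 active means Signal drops as the depositor expects, and the fitted half-maximal dose is no more than ten times the top valid tested dose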;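 further: more negative values mean stronger growth rescue toward the control strain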
The depositor's hits bear a star; [ ] = dose if it differs, or a comment.

For CCOC(=O)C1=C(C(=O)OCC)C2N(Cc3ccc(C#N)cc3)c3ccccc3[C@@]23C[C@@H](C(=O)OC)N(S(=O)(=O)c2ccc(OC)cc2)C3=N1 (stereo partly specified) the results were MsrA inhibitor 2.
For Cc1ccc(S(=O)(=O)NN2C(=O)c3ccccc3NC2c2ccccc2F)cc1 (stereo unspecified) the results were PKA-R1A act 0, MsrA act -3, PKA-R2B act 0, MsrA inhibitor 0, Mot1-301 SUMO 429* and Yeast Mot1 SUMO 1.
`Nc1ccnc(=O)[nH]1` gave PKA-R1A act -16, MsrA act -6, PKA-R2B act -9, MsrA inhibitor -1, Mot1-301 SUMO 654* and Yeast Mot1 SUMO 0.
`COc1cc2c(=O)n(-c3ccc(C)cc3)c(=O)n(CC(=O)c3ccc4c(c3)OCO4)c2cc1OC` gave PKA-R1A act 2, MsrA act -3, PKA-R2B act 5, MsrA inhibitor 1, Mot1-301 SUMO 694* and Yeast Mot1 SUMO 0.
Cc1cc(C)cc(C(=O)Oc2cc(C)[nH]c(=O)c2[N+](=O)[O-])c1 was read as PKA-R1A act 2, MsrA act -3, PKA-R2B act 7, MsrA inhibitor 1, Mot1-301 SUMO 366* and Yeast Mot1 SUMO 0.
Cc1cc(C)cc(N(CC(=O)Nc2cccc(C)n2)S(=O)(=O)c2c(C)noc2C)c1 was read as PKA-R1A act -2, MsrA act -2, PKA-R2B act -8, MsrA inhibitor -1, Mot1-301 SUMO 528* and Yeast Mot1 SUMO -1.
`CC(C)(O)C(O)COc1c2ccoc2cc2oc(=O)ccc12` (stereo unspecified) gave PKA-R1A act -4, MsrA act 3, PKA-R2B act -8, MsrA inhibitor 1 and Mot1-301 SUMO -7.
For CCOC(=O)c1sc(NC(=O)C(CC)OC(=O)c2ccco2)nc1C (stereo unspecified) the results were PKA-R1A act -3, MsrA act -1, PKA-R2B act -1, MsrA inhibitor 0, Mot1-301 SUMO 889* and Yeast Mot1 SUMO 0.
Screening O=C1NC2(CCCCC2)NN1c1ccccc1 returned PKA-R1A act 4, MsrA act 1, PKA-R2B act -6, MsrA inhibitor -1, Mot1-301 SUMO 479* and Yeast Mot1 SUMO 1.
Screening COc1ccc2c(CC(=O)Nc3ccc(OC)c(NS(=O)(=O)c4ccc(F)cc4)c3)coc2c1 returned PKA-R1A act -13, MsrA act -2, PKA-R2B act 4, MsrA inhibitor 1, Mot1-301 SUMO 560* and Yeast Mot1 SUMO -1.
`C[C@H](CO)N1C[C@H](C)[C@@H](CN(C)C(=O)Cc2cccnc2)Oc2ncc(C#CCc3ccccc3)cc2C1=O` gave MsrA inhibitor 0.
COc1ccccc1CCC(=O)NNC(=O)Cn1nc(C)cc1C was read as PKA-R1A act 7, MsrA act -6, PKA-R2B act 3 and MsrA inhibitor 0.
Screening CC(=O)Cc1nsc(Nc2cccc(C)c2)n1 returned PKA-R1A act 5, MsrA act -8, PKA-R2B act 9, MsrA inhibitor 0, Mot1-301 SUMO 901* and Yeast Mot1 SUMO 0.
For Cc1cc(C)n2c(SCC(C)C)nnc2n1 the results were PKA-R1A act -2, MsrA act 0, PKA-R2B act 1, MsrA inhibitor -1, Mot1-301 SUMO 770* and Yeast Mot1 SUMO -1.
For CCOC(=O)CSc1nc2ccccc2c(=O)n1CC(C)C the results were PKA-R1A act 3, MsrA act -2, PKA-R2B act -2, MsrA inhibitor 0, Mot1-301 SUMO 573* and Yeast Mot1 SUMO 0.
Screening Cc1ccccc1-c1nc2ccc(Cl)cc2c(=O)n1O returned PKA-R1A act 7, MsrA act -3, PKA-R2B act -11, MsrA inhibitor 1, Mot1-301 SUMO 613* and Yeast Mot1 SUMO -1.
